Source: PubChem BioAssay
FBW7 act = FBW7 E3 ligase activators, primary screen, biochemical, AlphaScreen, human | F-box/WD repeat-containing protein 7 (Homo sapiens), Q969H0 | AlphaScreen FBW7–phospho-cyclin E peptide binding, activator screen | normalized activity (activation), % at 26.1 µM | 0.13% of 650,000 active | AID 1259310, 2017; in the data active means normalized activity above about 1.9%;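 further: purified mutant Fbw7 with reduced substrate affinity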
Target sequence (Q969H0 whole entry, looked up): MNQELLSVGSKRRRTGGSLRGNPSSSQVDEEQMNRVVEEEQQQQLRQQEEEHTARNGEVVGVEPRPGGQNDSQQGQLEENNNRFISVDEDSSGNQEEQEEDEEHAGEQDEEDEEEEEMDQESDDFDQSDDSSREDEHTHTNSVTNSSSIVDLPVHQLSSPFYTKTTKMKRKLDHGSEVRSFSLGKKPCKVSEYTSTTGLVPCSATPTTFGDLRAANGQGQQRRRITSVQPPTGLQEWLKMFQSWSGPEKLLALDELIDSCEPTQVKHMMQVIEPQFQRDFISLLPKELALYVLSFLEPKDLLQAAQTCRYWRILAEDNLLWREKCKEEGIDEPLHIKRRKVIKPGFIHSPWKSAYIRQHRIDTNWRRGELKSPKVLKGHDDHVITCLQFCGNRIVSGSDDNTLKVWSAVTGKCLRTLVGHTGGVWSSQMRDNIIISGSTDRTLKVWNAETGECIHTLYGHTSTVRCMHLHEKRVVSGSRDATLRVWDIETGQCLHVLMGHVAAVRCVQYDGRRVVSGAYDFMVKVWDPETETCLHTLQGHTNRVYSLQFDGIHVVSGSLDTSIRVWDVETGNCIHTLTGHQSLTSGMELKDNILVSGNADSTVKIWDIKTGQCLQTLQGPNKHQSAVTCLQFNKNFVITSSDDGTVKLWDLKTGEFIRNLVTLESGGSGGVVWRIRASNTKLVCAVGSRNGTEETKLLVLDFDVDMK
MITF primary = MITF inhibitors, primary screen, biochemical, AlphaScreen, human. Microphthalmia-associated transcription factor (Homo sapiens), O75030. AlphaScreen MITF homodimerization, bead proximity signal. inhibition, % at 2.6 µM. 0.91% of 650,000 active; in the data active means inhibition above about 50%;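 further: 0% = vehicle wells with protein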
GPR151 activ = activators of human GPR151, primary screen, cell-based, PathHunter beta-arrestin, luminescence. G-protein coupled receptor 151 (Homo sapiens), Q8TDV0. PathHunter beta-arrestin GPR151 cells. activation, % at 11.2 µM. 1% of 650,000 active; in the data active means activation above about 4.9%;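 further: 0% = median of compound wells and 100% = cells with positive control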
TEAD-YAP block = TEAD-YAP interaction inhibition, primary screen, TEAD-YAP interaction inhibitor project, luminescence, HEK-TIYL cells | TEAD-Gal4/YAP UAS-luciferase luminescence | AID 1259422, 2018 | inhibition, % at 9.12 µM | 1.4% of 640,000 active; in the data active means inhibition above about 32%;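 further: 0% = median of test compound wells and 100% = reference inhibitor wells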
The depositor's hits bear a star; . = no result given; ! = not confirmed by another sample. The list is not random: actives were taken first. Their share in the collection is about 3.5%.

SMILES	FBW7 act	MITF primary	GPR151 activ	TEAD-YAP block
COC(=O)c1ccc(C2Nc3ccc(C(=O)O)cc3C3C=CCC32)cc1 (centres undefined)	-0.9	74.6*	0.4	4.2
COC(=O)c1ccc(C=Nc2ccc3c(c2)OCCO3)cc1	0.0	-8.0	-1.3	62.3*
COc1ccccc1N1CCN(c2nc(NCCO)c3cnn(C)c3n2)CC1	-0.1	4.9	0.1	36.5*
COc1cccc2c1OC(c1ccc(F)c(F)c1)N1N=C(c3ccc(C)o3)CC21 (centres undefined)	0.0	11.4	-0.1	32.6*
CCOc1ccc2[nH]cc(C(=O)NCc3cccnc3)c(=O)c2c1	0.2	5.8	0.4	40.8*
COC(=O)c1ccccc1NC(=O)NNC(=O)c1csc(C)c1-c1ccc(C)cc1	0.0	1.4	2.0	32.5*
CNC(=O)c1ccccc1Nc1cc(Nc2ccc(C(=O)N3CCOCC3)cn2)ncc1C(F)(F)F	-0.1	-4.4	-0.7	85.8*
COc1cccc(C(=O)NC(=S)Nc2ccccn2)c1	0.0	3.1	-2.0	36.2*
CC(=O)Oc1ccc(-c2nc3ccc(C)cc3s2)cc1	0.1	1.4	-6.2	97.9*
O=C(N/N=C/c1ccccc1)C(=O)Nc1ccccc1OC(F)(F)C(F)F	0.5	13.9	-0.5	3.9
CCSc1nnc2c(n1)OC(c1cc(Cl)cc(OC)c1OC)N(C(=O)CC)c1ccccc1-2 (centres undefined)	0.3	7.9	-0.6	-5.1
O=C(COc1ccc(C(=O)N2CCN(c3ccccc3Cl)CC2)cc1)C1CC1	-0.2	1.1	0.0	-10.6
O=S(=O)(NCC1CCCO1)c1ccc(NS(=O)(=O)c2ccc(F)cc2)cc1 (centres undefined)	0.0	3.7	1.4	-2.9
CCCCC(=O)Nc1ccccc1-c1nnn(CC(=O)Nc2ccccc2)n1	0.0	-5.2	1.2	-3.2
O=c1[nH]c(/C=C/c2ccc3c(c2)OCO3)nc2ccccc12	-0.1	10.0	-7.8	56.1*
CCOc1ccc(-c2cc(C(=O)N/N=C/c3ccccn3)[nH]n2)cc1	0.0	21.2	1.5	33.8*
Nc1nccc(-c2ccc3nc(C4COc5ccc(C(=O)NC6CCCCC6)cc5C4)[nH]c3c2)n1 (centres undefined)	6.0*	-0.2	0.7	5.8
COC(=O)c1oc2ccc(OC)cc2c1N	0.0	2.9	-1.5	-20.7
CCn1cc(C(=O)O)c(=O)c2cc(F)c(N3CCC(Cc4ccc(OC)c(OC)c4)O3)cc21 (centres undefined)	0.0	-10.0	-0.4	4.7
CC(C)n1cnc2c(NC3CC3)nc(-c3ccc(C(N)=O)cc3)nc21	0.8	13.1	-1.0	39.9*
CC(C)C(C)(C#N)NC(=O)CSc1nnc(-c2ccc(Cl)cc2)o1 (centres undefined)	0.0	3.2	0.6	6.5
CSc1cccc(NS(=O)(=O)c2ccccc2[N+](=O)[O-])c1	-0.3	-11.3	-1.1	-10.5
Cc1ccccc1C1(C)CCOCC1	-0.2	-4.0	-0.2	-5.1
COc1cc(-c2cnn3ccc(Nc4ccccc4)nc23)cc(OC)c1OC	0.0	17.9	1.3	46.9*
COc1ccc(C(=O)Nc2ccccc2C(=O)Nc2nc3ccccc3n2C)cc1	0.2	-5.3	-1.9	94.1*
SMILES	FBW7 act	MITF primary	GPR151 activ	TEAD-YAP block
Cc1cc(C)c(S(=O)(=O)N2CCN(C)CC2)cc1C	-0.1	5.3	-0.1	10.5
CCCCC(=O)Nc1ccccc1-c1nnn(CC(=O)Nc2ccc3c(c2)OCCO3)n1	2.3*	13.0	-0.9	12.0
Cc1ccc(Cl)cc1N1CCN(S(=O)(=O)c2ccc3c(c2)NC(=O)CC(=O)N3)CC1	-0.3	-6.3	0.5	-4.3
Cc1ccc2cc(C)c3nn(CC(=O)N4CCC(C(N)=O)CC4)c(=O)n3c2c1C	0.0	-2.1	2.1	-6.4
CCCCN1C(=O)c2c(Oc3ccc(Br)cc3Br)cc([N+](=O)[O-])cc2Oc2ccccc21	0.0	13.5	0.7	-4.5
COc1cccc2sc(N3CCOCC3)nc12	2.0*	15.7	0.0	-32.9
COC(=O)c1ccccc1NC(=O)CSc1nnc(NC(=O)C2CCC2)s1	0.1	-10.3	-1.7	-5.2
O=[N+]([O-])c1cc(-c2ccc(/C=N\n3cnnc3)o2)ccc1O	-0.3	57.6*	-2.6	4.8
CCCCOc1c(Br)cc(C2NC(=O)NC(C)=C2C(=O)OC)cc1OC (centres undefined)	0.2	9.3	1.4	35.0*
C[C@@H]1O[C@@H](OC[C@H]2OC(Oc3c(-c4ccc(O)c(O)c4)oc4cc(O)cc(O)c4c3=O)[C@H](O)[C@@H](O)[C@@H]2O)[C@H](O)[C@H](O)[C@H]1O (some centres undefined)	-0.3	82.1*	-0.1	6.7
COc1ccc(/C=N\Nc2nc3ccccc3s2)cc1	-0.3	-3.4	-2.2	42.2*
Brc1cnc(NC2CCN(Cc3ccccc3)CC2)nc1	-0.1	-2.0	-0.6	44.4*
c1ccc(-c2ccc(C3=NN(c4ccccc4)C(c4ccccc4)C3)cc2)cc1 (centres undefined)	0.1	6.4	0.1	10.6
CCOC(=O)C1=C(N)Oc2cc(C)n(CC)c(=O)c2C1c1cccc(OC)c1 (centres undefined)	-0.1	2.5	0.4	5.3
CCN1CCN(Cc2ccc(NC(=O)Nc3ccccc3Cl)cc2)CC1	-0.1	18.7	-0.2	33.7*
CCCCNC(=O)CSc1nnc2c(n1)[nH]c1ccc(C)cc12	0.2	1.2	-1.2	0.1
Cc1nc(C)c(C(=O)c2coc3ccc(O)cc23)o1	0.0	10.6	-0.2	-28.2
CCOc1ccc(C(=O)Nc2ccc(OCC(=O)O)cc2)cc1	0.1	12.2	0.0	47.7*
Cc1ccc(N2C(=O)CSC2c2cccc(Br)c2)cc1Cl (centres undefined)	-0.1	-4.8	-1.3	-11.9
Cc1cc(NCCO)n2c(nc3ccccc32)c1C#N	-0.1	-6.1	0.5	-4.2
CN1/C(=C/C=C(C#N)C#N)C=Cc2ccccc21	-0.2	9.1	-0.2	-8.9
CCc1ccc(NC(=O)C(=O)N/N=C(\C)CC(=O)Nc2ccc(C)c(Cl)c2)cc1	-0.1	-7.4	-1.3	-8.4
COC(=O)C1=NN(C(=O)Cc2ccccc2)C(O)(C(C)(C)C)C1 (centres undefined)	2.0*	16.1	-0.4	-0.9
COc1ccc(NC(=O)c2ccc3c(c2)OCCO3)cc1	-0.3	-2.7	-5.0	74.7*
COc1ccc(C(=O)Nc2ccc(OCc3ccccc3)cc2)c(OC)c1	0.3	14.8	-1.4	89.7*
SMILES	FBW7 act	MITF primary	GPR151 activ	TEAD-YAP block
CC(=O)NC1=NN(C(C)=O)C(C)(c2ccc(NC(C)=O)cc2)S1 (centres undefined)	0.2	-5.2	-0.1	4.2
Cc1ccc(C(=O)Nc2ccc(F)cc2)cc1S(=O)(=O)N1CCCCCC1	-0.2	-1.3	-0.2	-16.6
CCOC(=O)c1c(NC(=O)c2ccc(Cl)s2)sc2c1CCN(C(C)C)C2	2.2*	8.7	0.3	-8.1
COc1cccc(/C=C(/C#N)c2nc(C3CC3)cs2)c1	3.5*	-1.0	-0.8	-56.0
CCN(Cc1ccccc1)S(=O)(=O)c1cc(C(=O)Nc2ccc(Cl)c(Cl)c2)ccc1F	0.3	11.8	1.1	54.9*
C[C@]12CCC(=O)C=C1CC[C@@H]1[C@@H]2C(=O)C[C@@]2(C)[C@H]1CCC2(O)C(=O)CO (some centres undefined)	-0.1	-19.6	-2.0	-7.9
CCCCC(C)(C)[C@H](O)/C=C/[C@H]1C=CC(=O)[C@@H]1CCCCCCC(=O)O	.	12.2	-0.8	.
Cc1cccc(CNC(=O)CN(C)c2nnc(N3CCCC3=O)s2)c1	0.0	-11.8	-1.1	-10.2
CCCNc1ccnc2c(-c3cccc(N(C)C)c3)cnn12	-0.6	4.8	0.6	32.5*
